These results are taken from PubChem BioAssay (NCI).

The structures appear in SMILES notation. The panel holds about 79,000 compounds, 15% with a hit somewhere; the sample as a whole holds those more often. Unmarked numbers belong to inactive results. Activity calls are given as the source filed them. Rule as the data show it: active = growth inhibition above about 70%; inactive = the rest.

A short description of assay [1]: NCI Yeast Anticancer Drug Screen. Data for the rad50 strain (AID 155).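 Also: 0% = growth of vehicle-only cultures of the same strain.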 As to conditions: S. cerevisiae rad50 strain growth inhibition, active compounds read high. In a few lines: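 Growth of the mutant yeast was measured after compound exposure and referenced to vehicle-treated cultures.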
A short description of assay [2]: NCI Yeast Anticancer Drug Screen. Data for the mec2-1 strain (AID 157). As to conditions: S. cerevisiae mec2-1 strain, active compounds read high. The method in brief:
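Each compound was tested on mec2-1 yeast, a strain altered in DNA damage repair or cell cycle control. Growth inhibition is reported relative to vehicle.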

Assay [3] can be described thus: NCI Yeast Anticancer Drug Screen. Data for the sgs1 mgt1 strain (AID 161).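 Also: 0% = growth of cultures given vehicle only.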 As to conditions: S. cerevisiae sgs1 mgt1 strain, active compounds read high. In a few lines:
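Genetically altered yeast, compound exposure, growth inhibition relative to vehicle.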

The nature of assay [4]: NCI Yeast Anticancer Drug Screen. Data for the cln2 rad14 strain (AID 165).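 Also: 0% = growth equal to vehicle treated cultures.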 As to conditions: S. cerevisiae cln2 rad14 strain, active compounds read high. The method in brief: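 Test compounds were added to cln2 rad14 yeast cultures; inhibition of growth was then determined by comparison with vehicle treatment.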
The nature of assay [5]: NCI Yeast Anticancer Drug Screen. Data for the bub3 strain (AID 167). As to conditions: S. cerevisiae bub3 mutant strain, active compounds read high. The method in brief:
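Whole-cell yeast assay. The mutant strain was incubated with compounds, and growth inhibition was determined by comparison with vehicle-treated cells.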

Assay [6] in a line: NCI Yeast Anticancer Drug Screen. Data for the mlh1 rad18 strain (AID 175). As to conditions: S. cerevisiae mlh1 rad18 strain growth inhibition, active compounds read high. In a few lines:
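Inhibition values reflect reduced growth of mutant yeast versus vehicle-treated controls following compound exposure; the mutations affect DNA damage repair.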

[7] abbreviates: at 5.0 µM (retest, dose inferred, filed as 0.5).
Where [8] appears, read: at 50.0 µM (retest, dose inferred, filed as 5.0).

For `C[N+]1(C)C/C(=C\C=C\c2ccccc2)C(=O)/C(=C/C=C/c2ccccc2)C1`, the growth inhibition in assay [1] (setting [7]) is 17%; in assay [1] (setting [8]), 17%; in assay [1] (at 50.0 µM) it was 93.2% (active); in assay [2] (setting [7]) it was 9%; in assay [2] (setting [8]), 9%; in assay [2] (at 50.0 µM) it was 92.1% (active). Further, the growth inhibition in assay [3] (setting [7]) is 17%; in assay [3] (setting [8]) it was 17%; in assay [3] (at 50.0 µM), 92.6% (active); in assay [4] (setting [7]), 0%; in assay [4] (setting [8]), 0%; in assay [4] (at 50.0 µM), 91.5% (active). Moreover, the growth inhibition is -2% in assay [5] (setting [7]); -2% in assay [5] (setting [8]); 93.9% (active) in assay [5] (at 50.0 µM); 9% in assay [6] (setting [7]); 9% in assay [6] (setting [8]); 92.5% (active) in assay [6] (at 50.0 µM).

Turning to `COc1cccc(NC(=S)NC2CC(C)CC(C)(C)C2)c1` (stereo not given), the growth inhibition in assay [1] (setting [7]) is 24%; in assay [1] (setting [8]), 94% (active); in assay [1] (at 50.0 µM), 86.5% (active); in assay [2] (setting [7]), -11%; in assay [2] (setting [8]), 85% (active); in assay [2] (at 50.0 µM), 89.3% (active). For the same compound, the growth inhibition in assay [3] (setting [7]) was -1%; in assay [3] (setting [8]), 94% (active); in assay [3] (at 50.0 µM), 89.8% (active); in assay [4] (setting [7]), 30%; in assay [4] (setting [8]), 90% (active); in assay [4] (at 50.0 µM) it was 86.2% (active). Further, the growth inhibition in assay [5] (setting [7]) was 8%; in assay [5] (setting [8]), 93% (active); in assay [5] (at 50.0 µM), 89.2% (active); in assay [6] (setting [7]), -7%; in assay [6] (setting [8]), 93% (active); in assay [6] (at 50.0 µM), 84.8% (active).

For the compound `ClC(Cl)=C1C(=C(Cl)Cl)C(Cl)(Cl)C1(Cl)Cl`, the growth inhibition in assay [1] (setting [7]) was 51%; in assay [1] (setting [8]), 98% (active); in assay [1] (at 50.0 µM) it was 88.2% (active); in assay [2] (setting [7]), 14%; in assay [2] (setting [8]), 99% (active); in assay [2] (at 50.0 µM), 92.6% (active). Moreover, the growth inhibition is 70% (active) in assay [3] (setting [7]); 99% (active) in assay [3] (setting [8]); 92% (active) in assay [3] (at 50.0 µM); 55% in assay [4] (setting [7]); 97% (active) in assay [4] (setting [8]); 92.7% (active) in assay [4] (at 50.0 µM). Moreover, the growth inhibition was 56% in assay [5] (setting [7]); 98% (active) in assay [5] (setting [8]); 91.2% (active) in assay [5] (at 50.0 µM); 74% (active) in assay [6] (setting [7]); 98% (active) in assay [6] (setting [8]); 88.2% (active) in assay [6] (at 50.0 µM).

For the compound `NC(CSSCC(N)=NCCCCCSC12CC3CC(CC(C3)C1)C2)=NCCCCCSC12CC3CC(CC(C3)C1)C2`, the growth inhibition in assay [1] (setting [7]) is -2%; in assay [1] (setting [8]), 22%; in assay [1] (at 50.0 µM), 99.2% (active); in assay [2] (setting [7]), 1%; in assay [2] (setting [8]), 11%; in assay [2] (at 50.0 µM), 99.6% (active). Besides, the growth inhibition in assay [3] (setting [7]) was 1%; in assay [3] (setting [8]), 12%; in assay [3] (at 50.0 µM), 99.5% (active); in assay [4] (setting [7]), 3%; in assay [4] (setting [8]) it was 2%; in assay [4] (at 50.0 µM), 98.8% (active). The growth inhibition in assay [5] (setting [7]) is 5%; in assay [5] (setting [8]) it was 15%; in assay [5] (at 50.0 µM), 98.7% (active); in assay [6] (setting [7]), 0%; in assay [6] (setting [8]), 16%; in assay [6] (at 50.0 µM) it was 99.3% (active).

For the compound `ClC1(Cl)c2ccccc2-c2ccccc21`, the growth inhibition is -147% in assay [1] (setting [7]); -36% in assay [1] (setting [8]); 7.55% in assay [1] (at 50.0 µM); -51% in assay [2] (setting [7]); -40% in assay [2] (setting [8]); -4.1% in assay [2] (at 50.0 µM). Also, the growth inhibition in assay [3] (setting [7]) is -59%; in assay [3] (setting [8]), -49%; in assay [3] (at 50.0 µM), -7.05%; in assay [4] (setting [7]), -55%; in assay [4] (setting [8]) it was -54%; in assay [4] (at 50.0 µM), 43.4%. Further, the growth inhibition is -67% in assay [5] (setting [7]); -55% in assay [5] (setting [8]); -21% in assay [5] (at 50.0 µM); -115% in assay [6] (setting [7]); -79% in assay [6] (setting [8]); -2.85% in assay [6] (at 50.0 µM).

With `C/C(=N\NC(N)=S)C(CN1CCCCC1)C(C1=C(O)c2ccccc2OC1)c1ccccc1` (stereo not given), the growth inhibition in assay [1] (setting [7]) was 10%; in assay [1] (setting [8]), 38%; in assay [1] (at 50.0 µM), 64.7%; in assay [2] (setting [7]), 6%; in assay [2] (setting [8]) it was 45%; in assay [2] (at 50.0 µM), 63%. Besides, the growth inhibition in assay [3] (setting [7]) was 19%; in assay [3] (setting [8]), 67%; in assay [3] (at 50.0 µM), 68.5%; in assay [4] (setting [7]), 22%; in assay [4] (setting [8]), 62%; in assay [4] (at 50.0 µM) it was 53.7%. Further, the growth inhibition was 32% in assay [5] (setting [7]); 70% (active) in assay [5] (setting [8]); 71.8% (active) in assay [5] (at 50.0 µM); 20% in assay [6] (setting [7]); 55% in assay [6] (setting [8]); 67.5% in assay [6] (at 50.0 µM).

`CCCCCCCCCCCC(=O)OCCCCC`: the growth inhibition in assay [1] (setting [7]) was -5%; in assay [1] (setting [8]) it was 0%; in assay [1] (at 50.0 µM), 74.8% (active); in assay [2] (setting [7]), -1%; in assay [2] (setting [8]), 1%; in assay [2] (at 50.0 µM), 87.3% (active). Also, the growth inhibition is -3% in assay [3] (setting [7]); 3% in assay [3] (setting [8]); 65.8% in assay [3] (at 50.0 µM); -1% in assay [4] (setting [7]); -4% in assay [4] (setting [8]); -2.5% in assay [4] (at 50.0 µM). Besides, the growth inhibition in assay [5] (setting [7]) was -2%; in assay [5] (setting [8]), -4%; in assay [5] (at 50.0 µM) it was 80.6% (active); in assay [6] (setting [7]), -8%; in assay [6] (setting [8]), 0%; in assay [6] (at 50.0 µM), 87.7% (active).

Take `CCc1cc(C)cc(NC(=O)OC2CCCCC2C)c1` (stereo not given): the growth inhibition was 42% in assay [1] (setting [7]); 66% in assay [1] (setting [8]); 90.2% (active) in assay [1] (at 50.0 µM); 35% in assay [2] (setting [7]); 49% in assay [2] (setting [8]); 91% (active) in assay [2] (at 50.0 µM). The growth inhibition in assay [3] (setting [7]) is 35%; in assay [3] (setting [8]), 92% (active); in assay [3] (at 50.0 µM) it was 91.2% (active); in assay [4] (setting [7]), 20%; in assay [4] (setting [8]), 69%; in assay [4] (at 50.0 µM), 89.1% (active). Moreover, the growth inhibition in assay [5] (setting [7]) was 37%; in assay [5] (setting [8]) it was 85% (active); in assay [5] (at 50.0 µM), 91.3% (active); in assay [6] (setting [7]), 38%; in assay [6] (setting [8]), 72% (active); in assay [6] (at 50.0 µM), 90.4% (active).

Take `O=S1(=O)CC2C1C1(Cl)OC2(Cl)c2ccccc21` (stereo not given): the growth inhibition in assay [1] (setting [7]) was 2%; in assay [1] (setting [8]), 13%; in assay [1] (at 50.0 µM), 75.2% (active); in assay [2] (setting [7]), 16%; in assay [2] (setting [8]), 9%; in assay [2] (at 50.0 µM), -9.25%. In addition, the growth inhibition in assay [3] (setting [7]) is 2%; in assay [3] (setting [8]) it was 6%; in assay [3] (at 50.0 µM), 31.1%; in assay [4] (setting [7]), -45%; in assay [4] (setting [8]), 17%; in assay [4] (at 50.0 µM), -1.65%. Besides, the growth inhibition in assay [5] (setting [7]) was -3%; in assay [5] (setting [8]) it was -9%; in assay [5] (at 50.0 µM), 21.4%; in assay [6] (setting [7]), 1%; in assay [6] (setting [8]) it was 1%; in assay [6] (at 50.0 µM) it was 27.6%.

For the compound `CN1CCN(CC(C(=O)O)(c2ccccc2)c2ccccc2)CC1`, the growth inhibition in assay [1] (setting [7]) was -1%; in assay [1] (setting [8]) it was 2%; in assay [1] (at 50.0 µM), -1.85%; in assay [2] (setting [7]), 3%; in assay [2] (setting [8]), -5%; in assay [2] (at 50.0 µM), 5.05%. For the same compound, the growth inhibition was -3% in assay [3] (setting [7]); 0% in assay [3] (setting [8]); -16.6% in assay [3] (at 50.0 µM); 4% in assay [4] (setting [7]); -1% in assay [4] (setting [8]); 14.2% in assay [4] (at 50.0 µM). Besides, the growth inhibition is 0% in assay [5] (setting [7]); -5% in assay [5] (setting [8]); 59.5% in assay [5] (at 50.0 µM); -1% in assay [6] (setting [7]); -4% in assay [6] (setting [8]); -13.2% in assay [6] (at 50.0 µM).
